Inconclusive results are not listed. Entries that show only a call come without a potency. Calls of active or inactive are those of the source. The call rests on the fitted dose curve; in most records, active means well fitted inhibition curve with a large enough effect; inconclusive means small, poorly fitted or top-dose-only effect; inactive means no such curve, though single readings can be large or run the other way.
Test: P-glycoprotein substrates identified in KB-3-1 adenocarcinoma cell line, qHTS therapeutic library screen (AID 1346986); further: nearly all actives have a fitted effect of over 60% in size
Settings: KB-3-1 parental cells viability, CellTiter-Glo, 72 h; series mostly up to 44.5 µM
In short: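 Counter-screen: cherry-picked hits retested in the KB pair and in HEK-293 pcDNA/MDR-19 cells ± tariquidar. Primary screen used 72 h CellTiter-Glo viability in KB-3-1 and KB-8-5-11.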

SMILES	Potency	outcome
Cc1cn(C[C@H](N)C(=O)O)c(=O)n(Cc2cc(-c3ccccc3)sc2C(=O)O)c1=O	inactive	–
COC(=O)C12C(=O)C(C)(O)C(=O)C1(C)C(C)=CC1C34CCC(OC3=O)C(C)(CO)C4CCC12C (stereo not drawn)	inactive	–
COC(=O)C1(C)CCC(O)C2(C)c3cc(O)c(C(C)C)cc3C(O)C(OC(C)=O)C12 (stereo not drawn)	inactive	–
CCC(C)(C#N)O[C@@H]1O[C@H](CO)[C@@H](O)[C@H](O)[C@H]1O (stereo partly drawn)	inactive	–
CCc1c(C(=O)C(N)=O)c2c(OCC(=O)OC)cccc2n1Cc1ccccc1	inactive	–
C=C(C)[C@H]1O[C@H]2CC[C@@]3(C)[C@@](O)(CC[C@H]4[C@@H]5OC(C)(C)[C@H]6C[C@@H]7C(=C)Cc8c(Cl)cc9[nH]c(c5c9c8[C@@]76O)[C@@]43C)[C@]23O[C@@H]3[C@H]1O	inactive	–
CCCCCOc1cc2c(cc1-c1cc(/C=C/C(=O)O)ccc1O)C(C)(C)CCC2(C)C	inactive	–
Oc1ccc2c3c1O[C@H]1[C@H](N(CCCl)CCCl)CC[C@@]4(O)[C@@H](C2)N(CC2CC2)CC[C@]314	–	inactive [at 9.29 µM]
